From PubChem BioAssay AID652067 (The Scripps Research Institute Molecular Screening Center, 2013) come the findings set out here.

Screen size: about 370,000 compounds; about 5,400 (1.5%) were called active.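 Rule for the calls: active = activation above the mean of all tested compounds plus 3 SD (cut at about 5.5% in these data); inactive = the rest.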 The entries come from a sample that favours actives as a whole.

This test deals with DAF-12 nuclear receptor (Haemonchus contortus). As to the kind of experiment: H. contortus DAF-12 nuclear receptor activators, primary screen, cell-based, luminescence, HEK293, lit1-tk-luc reporter (AID 652067).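 Note: 100% = response to 3 µM Δ7-dafachronic acid high control.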 The conditions noted are these: HEK293 hcDAF-12 lit1-tk-luc reporter, at 6.8 µM, active compounds read high, 0% DMSO, 100% Δ7-dafachronic acid.
On to `CN(Cc1ccc(C(F)(F)F)cc1)C(=O)[C@H]1O[C@@H](n2cnc3c(N)ncnc32)[C@H](O)[C@@H]1O`, for which the activation was -3.28% (inactive). Next, `O=C(CSc1nnc(Cc2ccccc2)n1-c1ccccc1)N1CCOCC1`: -0.92% (inactive); `CCOC(=O)c1cc2n(c1N)-c1ccccc1C2=O`: 6.53% (active); `CCCC[C@H]1C2CC(OC(=O)NCc3ccccc3)C(C2)[C@H]2CCCCN21` (stereo partly specified): 0.87% (inactive). As to `CCc1ccc(-c2cc(C(=O)NN3CCN(C)CC3)c3ccccc3n2)cc1`, the activation was 6.67% (active).

As to `COc1ccc(CCNC(=O)CSc2nc3c([nH]2)c(=O)n(C)c(=O)n3C)cc1`, the activation is -0.84% (inactive). On to `Clc1ccc2nc(CSc3ccccc3)cn2c1`, for which the activation is 6.03% (active). As to `COc1ccccc1N(CC(=O)Nc1ccc(C)cc1Cl)S(=O)(=O)c1cccs1`, the activation is -2.56% (inactive). With `O=C(OCC#CCSc1nnc(-c2ccco2)o1)c1ccc(F)cc1`, the activation is -1.32% (inactive). `COc1cc(C(=O)Nc2ncccc2C)ccc1OCC(=O)N1CCOCC1`: the activation is -1.69% (inactive). Regarding `Cc1ccc(NNC(=O)C2CCC2)cc1C`, the activation was 2.28% (inactive). `CN(CCO)c1ccc(/C=N/Nc2nncc3ccccc23)cc1`: the activation is 5.57% (inactive). Consider `Cc1noc(C)c1NC(=O)Nc1ccc2c(c1)C(=O)N([C@H](C)CO)C[C@H](C)[C@H](CN(C)Cc1ccncc1)OCCCC[C@@H](C)O2`, for which the activation was -0.42% (inactive).

`C=C1C(C(C)C)N(C)C2=NC(c3ccccc3)CC(=O)N12` (stereo unspecified): the activation is -1.26% (inactive).

For the molecule `C/C(Cc1ccccc1)=N\NC(=O)CNC(=O)c1ccc2c(c1)OCCO2`, the activation was -2.46% (inactive). With `O=C(NCc1ccccc1)[C@@H]1CCCN1C(=O)[C@H]1CCCN1C(=O)c1cccc(Cl)c1`, the activation was -0.09% (inactive). `FC(F)(F)c1nc(-c2ccccc2)ncc1-c1nnnn1-c1ccccc1`: the activation was -4.23% (inactive). With `CCOc1ccc(NC(=O)CSc2ncnc3c2sc2ccccc23)cc1`, the activation is 2.39% (inactive). For the molecule `Cc1ccc(NC(=O)Cc2cccc(F)c2)c(S(=O)(=O)N2CCOCC2)c1`, the activation was -1.13% (inactive). With `CCOC(=O)C1(Cc2ccccc2)CCN(Cc2cn(C(C)=O)c3ccccc23)CC1`, the activation was 4.1% (inactive). With `N#CC(=C1SC=CS1)c1nc(-c2ccccc2)cs1`, the activation is 5.72% (active). `Cc1csc(NC(=O)c2ccc(C)s2)n1`: the activation was 6.44% (active). For `CCOc1ccc(N(CC(=O)Nc2c(C)n(C)n(-c3ccccc3)c2=O)S(=O)(=O)c2ccc(Cl)s2)cc1`, the activation is -1% (inactive). With `CN1C(=O)C2CC(O)C(SC3CC4C(=O)N(C)C(=O)C4CC3O)CC2C1=O` (stereo unspecified) the figure was 0.52% (inactive); with `CC(=O)Nc1ccc(OC[C@@H](O)CN2CCC(C(O)(c3ccccc3)c3ccccc3)CC2)cc1`, -1.17% (inactive). As for `Cc1ccc(NC(=O)N2c3ccccc3SC2c2ccco2)c(C)c1` (stereo unspecified), the activation is 0.47% (inactive). With `O=C(CSCc1ccccc1)N1CCc2ccccc21`, the activation is 6.78% (active). In the case of `COc1cccc2cc(C(=O)N(C)C)c(=O)oc12`, the activation is -0.74% (inactive). With `Cc1ccc(NC(=O)N2CCC(C(=O)NCc3ccc(F)cc3)CC2)cc1` the figure was -0.76% (inactive). Regarding `COC(=O)[C@]12C[C@H](CC(=O)NCc3ccc(OC)c(OC)c3)C(=O)N(Cc3ccccc3)C1=C[C@H](C(C)C)O[C@@H]2C1CC1`, the activation is -0.82% (inactive).

As to `C=CCN=C1NC(c2cccc(C(F)(F)F)c2)C(C(=O)OC)=C(C)N1C` (stereo unspecified), the activation is -0.27% (inactive).

Regarding `Cc1ccc(-n2c(SCC(=O)Nc3ccc(S(=O)(=O)Nc4nccs4)cc3)nnc2-c2ccccn2)cc1`, the activation is -0.18% (inactive).

Regarding `O=S(=O)(c1ccc2c(c1)OCCCO2)N1CCN(S(=O)(=O)c2c(F)cccc2F)CC1`, the activation is -1.98% (inactive). Consider `Fc1ccc2nc(Nc3nc4c(s3)CCCC4)sc2c1`, for which the activation is 10% (active). With `COCCN1CCn2c(nc3cc(NS(C)(=O)=O)ccc32)C1` the figure was 0.72% (inactive); with `O=C(NC1CCCCN(Cc2ccc(Cl)cc2)C1=O)c1ccc(Br)cc1` (stereo unspecified), -2.55% (inactive); with `O=C(COC(=O)/C(=C/c1cccs1)c1cccs1)NCc1ccccc1Cl`, -2.32% (inactive). With `CS(=O)(=O)N(CC(=O)Nc1ccc(F)cc1F)c1cccc([N+](=O)[O-])c1`, the activation was -0.66% (inactive).

With `O=C(CN1C(=O)c2ccccc2S1(=O)=O)N1CCc2ccccc21`, the activation is -5.07% (inactive). Consider `COC(=O)C1CN(CCc2ccccc2)CCS(=O)(=O)N1Cc1cccc(Cl)c1` (stereo unspecified), for which the activation is -1.52% (inactive).

As to `COc1ccccc1NC(=O)c1cc(Cl)nnc1Cl`, the activation was 1.71% (inactive).

As for `Cc1ccc(Cl)cc1NC(=O)C1CCCN(c2cnccn2)C1` (stereo unspecified), the activation was -1.45% (inactive). As to `CC(=O)Nc1nc2ncccn2c1-c1ccc(C(F)(F)F)cc1`, the activation was -1.9% (inactive). As to `CC(=NNC(N)=O)c1ccc(Cl)c(-n2cccc2)c1`, the activation is 0.37% (inactive). Next, `O=C(O)c1[nH]c2ccccc2c1C(c1cccc(O)c1)c1c(C(=O)O)[nH]c2ccccc12`: 6.89% (active); `COc1cccc(N2CCN(CC(=O)N(C)Cc3ccc(F)cc3)CC2)c1`: -2.02% (inactive).

For `C(=N\Nc1ccc2ccccc2n1)/c1ccc2c(c1)OCO2`, the activation is 7.26% (active).

In the case of `CCOC(=O)c1cn[nH]c1NC(=S)Nc1ccccc1`, the activation was 7.58% (active). Regarding `COc1cccc(/C=C(/CC(=O)Nc2ccc(N3CCOCC3)cc2)c2nc3ccccc3s2)c1`, the activation is 6.15% (active). Next, `CC(=O)C1(C(=O)Nc2nccs2)CC(c2ccccc2C(F)(F)F)=NO1` (stereo unspecified): -0.69% (inactive); `O=C(Cn1c(-c2ccc(Cl)cc2)noc1=O)N1CCN(c2ccccc2F)CC1`: -0.55% (inactive); `CC1=C(N2CCN(c3ncccn3)CC2)CCC1=O`: -1.78% (inactive). Regarding `Cc1ccc(C)c(NC(=O)C(OC(=O)c2ccc(C)s2)c2ccccc2)c1` (stereo unspecified), the activation is 5.84% (active). In the case of `COc1ccc(-c2cn3ccsc3n2)cc1`, the activation was 6.33% (active).

For `Cc1cccc(N2Cc3ccccc3C2=NC(=O)c2ccc(Cl)nc2)c1`, the activation is 5.83% (active). For `C[C@H](O)[C@@H]1CN2CCc3ccc(-c4ccc5c(c4)OCO5)cc3[C@@H]2C[C@@H]1N(C)C(=O)C1CCCCC1`, the activation is -0.66% (inactive). For the molecule `O=C(O)c1c(NC(=O)N2CCCC2)sc2c1CCCC2`, the activation is -0.22% (inactive). With `Cc1cccc(-c2nc3ccccc3c(=O)n2NC(=O)Cc2ccc(Cl)cc2)c1` the figure was 6.73% (active); with `CNS(=O)(=O)c1ccc(NC(=O)Nc2ccc3c(c2)OCO3)cc1`, 4.15% (inactive); with `CN(C(=O)COC(=O)c1cc(-c2ccco2)nc2ccccc12)C1CCS(=O)(=O)C1` (stereo unspecified), 1.58% (inactive). Next, `CC(NC(=O)COC(=O)c1ccc2ccccc2n1)c1ccccc1` (stereo unspecified): 2.13% (inactive); `C=CC1=CCN(S(=O)(=O)C(C)(C)C)[C@@H]1CCO`: -0.05% (inactive).

As for `CSc1ccc(Oc2cccc3c2S(=O)(=O)N([C@H](C)c2ccccc2)C[C@@H](COCc2ccccc2)O3)cc1C`, the activation was 0.01% (inactive). With `CCOCCCNC(=O)C(NC(=O)CNC(=O)c1ccccc1)c1ccc(OC)cc1` (stereo unspecified) the figure was 1.22% (inactive). Take `Cc1ccc(N(C(=O)CNC(=O)c2ccco2)C(C(=O)NC2CCCC2)c2ccncc2)cc1` (stereo unspecified): the activation is 0.7% (inactive). `Cc1ccc(-n2c(SCC(=O)Nc3ccc(S(=O)(=O)Nc4nccs4)cc3)nnc2-c2cccnc2)cc1`: the activation was -2.17% (inactive). As for `CCC(=O)OCCCN1C(=O)CCC12CCC(c1ccccc1)CC2` (stereo unspecified), the activation is -1.9% (inactive). In the case of `COc1ccc(CNC(=O)COc2ccccc2C(=O)c2cnn(-c3ccccc3)c2)cc1OC`, the activation was 3.06% (inactive). For the molecule `CN(C(=O)CSc1nnc(Nc2ccccc2)s1)C1CCS(=O)(=O)C1` (stereo unspecified), the activation is -0.76% (inactive).

Take `O=C(Nc1ccccc1)Nc1nnc(COc2ccccc2F)s1`: the activation was -0.12% (inactive).

Turning to `Cc1cc(C(=O)OC(C)C(=O)Nc2cccc(S(=O)(=O)N3CCOCC3)c2)c(C)o1` (stereo unspecified), the activation was -0.06% (inactive).

Regarding `C=CCN1C(=O)[C@H](CC(=O)NCCCN2CCCC2=O)[C@@]2(C(=O)OCC)CCCC=C12`, the activation is -0.18% (inactive). With `CC1CC(C)CN(CCCNC(=O)Cn2ncc3c([nH]c4ccccc43)c2=O)C1` (stereo unspecified), the activation was 6.07% (active).

For the molecule `COc1ccnc(C(=O)N2CCC(Oc3cccnc3)CC2)c1`, the activation is -0.13% (inactive). As to `N#CC1=C(N)Oc2c(sc3ccccc23)C1c1ccco1` (stereo unspecified), the activation was 6.9% (active). For the molecule `COc1ccc(-c2cc(-c3nnc(SCC(=O)Nc4cccc5ccccc45)n3N)[nH]n2)cc1`, the activation was 0.47% (inactive). Turning to `CC(=O)Nc1ccc(-c2nc3ccccc3o2)cc1`, the activation was 6.08% (active). With `O=C(C(=O)N1CCC(CNS(=O)(=O)Cc2ccccc2)CC1)c1cc2ccccc2o1`, the activation is -0.72% (inactive). Next, `CN1CCOC1c1ccc(C2OCCN2C)cc1` (stereo unspecified): -0.23% (inactive).

On to `C/C(=N\NC(=S)NC1CCCCC1)c1ccc(C)o1`, for which the activation is -1.13% (inactive). Turning to `COc1cccc(-n2nc(C(=O)N3CCN(Cc4ccccc4)CC3)c3ccccc3c2=O)c1`, the activation is -2.27% (inactive).

For the molecule `O=C1CCC(=O)N(O)CCCCCNC(=O)CCC(=O)N(O)CCCCCNC(=O)CCC(=O)N(O)CCCCCN1`, the activation was 0.23% (inactive). `Brc1ccc(C2CC(c3ccccc3)=Nc3ccccc3N2)cc1` (stereo unspecified): the activation is 4.68% (inactive). Consider `COc1ccc(-c2cc(=O)oc3cc(OCC(=O)N[C@@H](Cc4c[nH]c5ccccc45)C(=O)O)ccc23)cc1`, for which the activation was 4.41% (inactive).

Regarding `COCCCNC(=O)C[C@H]1C[C@@]2(C(=O)OC)C(=C[C@H](C(C)(C)C)O[C@@H]2C)N(Cc2ccc(Cl)cc2Cl)C1=O`, the activation is 0.08% (inactive).

With `C[C@@H]1ON(C)[C@H]2C[C@H]3c4[nH]c5cccc(-c6ccc7c(c6)OCO7)c5c4CCN3C[C@@H]12`, the activation was -1.17% (inactive). Consider `CC(C)(C)NC(=O)C(c1cccnc1)N(C(=O)c1cnco1)c1ccc(C(C)(C)C)cc1` (stereo unspecified), for which the activation was -2.31% (inactive).

As to `CCCCCCCCNS(=O)(=O)/C=C/c1cc(C)ccc1CNC(=O)OC(C)(C)C`, the activation is -0.7% (inactive). As for `Nc1ccc(C(=O)Nc2ccccc2N)cc1`, the activation is 10.3% (active). With `Cc1cc(C)c(C=NNc2nc3c([nH]2)c(=O)n(C)c(=O)n3C)c(C)c1`, the activation is 1.11% (inactive). On to `O=C1Nc2ccccc2OC1CC(=O)N1CCCCCCC1` (stereo unspecified), for which the activation was 1.16% (inactive).
